# Reference: PubChem BioAssay (NCATS)
# A number with no mark means an inactive call. Calls of active or inactive are those of the source. Calls follow the shape of the dose curve; as a rule, active = well fitted curve in the direction sought with a large enough effect; inconclusive = small, poorly fitted or top-dose-only effect, or another doubt; inactive = no such curve, though single readings can be large or run the other way.
# Assay: Validation qHTS assay for inhibitors of Activation Induced Cytidine Deaminase (AID): UDG Counterscreen signal (AID 1347427); as to activity, negative = inhibition: 0% is about no effect
# Conditions: biochemical UDG counterscreen, fluorescence signal; series mostly up to 115 µM; activity, negative = inhibition: at the top concentration
# Summary of the method: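 Fluorescence at 560 nm excitation, 665 nm emission reports UDG signal after 250 mM NaOH (2x) addition and 30 min. Enzymes (AID 1 uM, UDG 2 U/mL, at 4/3x) preincubated 10 min with compound, then 4 h with 4x 250 nM DJC20/DJC23 substrate at room temperature.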
# Potency is read from the fitted curve at half-maximal effect.
SMILES,"activity, negative = inhibition",Potency
O=c1cc(-c2ccccc2)[nH]c2nc(Cl)ccc12,11.5%,–
N#Cc1cc([N+](=O)[O-])c2sc(C(N)=O)[n+]([O-])c2c1,10.8%,–
CN1CCCC1CCOC(C)(c1ccccc1)c1ccc(Cl)cc1 (centres undefined),1.51%,–
O=C(O)C1=CC(=C(c2ccc(O)c(C(=O)O)c2)c2ccc(O)c(C(=O)O)c2)C=CC1=O,–,89.1 µM (active)
Nc1nc2ccc(Cl)cc2c2nc(-c3ccco3)nn12,6.92%,–
O=C1Cc2c([nH]c3ccc(Br)cc23)-c2ccccc2N1,5.41%,–
COc1cc(/C=C(\C#N)C(=O)Nc2nnc(C(F)(F)F)s2)ccc1OCc1ccc(C(F)(F)F)cc1C(F)(F)F,-14.4%,–
O=c1cc(-c2ccccc2F)[nH]c2cc3c(cc12)OCO3,7.89%,–
CN1CCN(c2nc3cc(C(F)(F)F)ccc3n3cccc23)CC1,11.4%,–
